DRD3 antagonist: antagonists of human D3 dopamine receptor; D3R cells, DiscoveRx beta-arrestin luminescence, antagonist mode; hits give low values; max response, negative = inhibition, %; hit rate 2.5% among 360,000; AID 652054; in the data active means max response below about -50%; inconclusive means no clear call, values can overlap the other calls; further: on the % scale 0 is the no-effect control and ±100 the full control effect
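Cells expressing the human receptor were seeded at 1500 cells/well, incubated overnight at 37 degrees C in 5% CO2, then exposed to library compounds with dopamine controls for 90 minutes at 37 degrees C before luminescent detection.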
CBFb RUNX1 block: blocks binding between human CBF-beta and RUNX1; AlphaScreen CBFb-His/RUNX1-biotin binding, biochemical; Potency, µM (doses to about 59.8 µM), for inactives: at the highest dose activity, negative = inhibition, usual class: inhibitors; Q01196+Q13951; 230,000 tested, under 10 active; further: % of control where 0% means no effect
Target sequence (Q01196 whole entry, looked up): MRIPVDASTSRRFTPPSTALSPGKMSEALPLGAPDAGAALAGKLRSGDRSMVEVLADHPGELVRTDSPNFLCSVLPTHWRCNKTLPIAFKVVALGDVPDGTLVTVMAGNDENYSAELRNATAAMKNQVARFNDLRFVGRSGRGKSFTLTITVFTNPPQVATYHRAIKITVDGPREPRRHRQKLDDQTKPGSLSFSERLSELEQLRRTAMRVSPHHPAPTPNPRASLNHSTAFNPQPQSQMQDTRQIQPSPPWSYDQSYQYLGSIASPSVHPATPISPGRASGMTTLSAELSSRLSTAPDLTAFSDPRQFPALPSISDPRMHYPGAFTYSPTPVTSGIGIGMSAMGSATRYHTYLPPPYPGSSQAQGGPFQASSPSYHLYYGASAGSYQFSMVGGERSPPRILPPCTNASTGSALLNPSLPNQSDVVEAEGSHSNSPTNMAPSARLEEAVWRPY
Target sequence (Q13951 whole entry, looked up): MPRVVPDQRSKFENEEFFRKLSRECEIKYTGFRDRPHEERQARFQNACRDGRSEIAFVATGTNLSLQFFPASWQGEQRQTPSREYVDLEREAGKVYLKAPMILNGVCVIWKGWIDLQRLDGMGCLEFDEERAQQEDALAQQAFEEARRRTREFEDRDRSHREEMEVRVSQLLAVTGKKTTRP
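His-tagged CBF-beta and biotinylated RUNX1 (30 nM each) were premixed 20 min at room temperature, exposed to compound for 15 min, then given nickel-chelate and streptavidin AlphaScreen beads (50 ng each). After 90 min, AlphaScreen signal was read.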
DRD3 agonist: D3 dopamine receptor (human) agonism | P35462 | D3R DiscoveRx beta-arrestin cells, luminescence, 90 min | max activation, % | hit rate 0.58% among 410,000; in the data active means max activation above about 30%; further: 0% is about no effect
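Agonist-mode cell screen: cells plated at 1500/well and incubated overnight at 37 °C, then exposed to library compounds for 90 min at 37 °C. Detection reagent was added for 30–60 min at room temperature, and luminescence was read.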
Integrin act MD: activates integrin-mediated alleviation for muscular dystrophy; alpha7betagal myoblasts, beta-gal FDG fluorescence, 48 h; Potency, µM (top dose mostly 38.3 µM), without a hit: top-dose activation, hits mostly activators; hit rate 0.064% among 350,000; AID 624291;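 further: potency means the concentration at half of the fitted maximal effect; 100% = response of the positive control SU9516; nearly all actives have a fitted effect of over 60% in size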
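alpha7betagal+/- myoblasts (passage 13, 250/well) treated 48 h at 37C with compounds at 1:260 dilution of DMSO stock. Lysed, then beta-galactosidase activity read as FDG fluorescence (ex 480/em 540) after 30 min, with pre-read for autofluorescence.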
MBNL1-CUG inh: MBNL1-poly(CUG) RNA binding inhibition; Q9NR56; TR-FRET MBNL1-His/biotin-(CUG)12 binding, 665/545 ratio; Potency, µM (highest dose often 57.5 µM), inactives show top-dose activity change, negative = inhibition, actives largely listed as inhibitors; hit rate 0.036% among 280,000; active means well fitted inhibition curve with a large enough effect in the signal ratio, with a control signal flat, not every such curve was filed as active; inconclusive means small, poorly fitted or top-dose-only effect, or effect the other way, or a change in a side signal; inactive means no such curve, though single readings can be large or run the other way; the % refers to the signal ratio; further: potency means the concentration at half of the fitted maximal effect; on the % scale 0 is the no-effect control and ±100 the full control effect
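Compound titration spanned 92 nM–58 uM against the MBNL1-His/biotin-(CUG)12 complex. After 60 min at room temperature with 5 nM streptavidin-XL665 and 0.055 ng/ul terbium anti-His, ratiometric 665/545 nm emission (Ex 340 nm) normalized to controls.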
PTHR1 ag: PTHR1 (human) receptor agonism; HEK293 GP2 PTHR1 cells, GloSensor cAMP luminescence, 1 h; Potency, µM (titrated, usually from 115 µM), for the others: at the highest dose activation, most hits filed as activators; hit rate 0.075% among 410,000; AID 743266; further: potency means the concentration at half of the fitted maximal effect; nearly all actives have a fitted effect of over 55% in size
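HEK-293-derived GP2 cells expressing PTHR1 and a GloSensor cAMP reporter, 3,000/well, plated overnight, given luciferin plus IBMX (each 0.5 mM as added) for 1 h at 37 °C, then compound for 1 h at 37 °C. Luminescence was read after 15 min at room temperature.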
* hit, by the source's call; [ ] = another dose, or the depositor's remark. Shown are actives, neighbours in structure and some others; about 2.8% of the full set was active somewhere. Unless noted, the call rests on the fitted dose curve; in most records, active means well fitted curve in the direction sought with a large enough effect; inconclusive means small, poorly fitted or top-dose-only effect, or another doubt; inactive means no such curve, though single readings can be large; an effect the other way counts as inactive or inconclusive.

Screening COc1cc(/C=C/c2ccc3cccc(O)c3n2)c(Br)cc1O returned MBNL1-CUG inh 16%.
Screening CCC(C)NCCOCCSc1ccc(Cl)cc1 (stereo not drawn) returned DRD3 antagonist -78*, CBFb RUNX1 block -1%, DRD3 agonist -10, Integrin act MD -68%, MBNL1-CUG inh -7% and PTHR1 ag inactive.
Screening CC(C)[C@H](NC(=O)c1c(F)cccc1F)C(=O)Nc1cccc(Br)c1 returned DRD3 antagonist 1, DRD3 agonist 0, Integrin act MD -2%, MBNL1-CUG inh -1% and PTHR1 ag inactive.
For COc1ccc(/C=C(/C(=O)c2cccs2)N2C=CC=CC2=C(C#N)C#N)cc1 the results were DRD3 antagonist -81*, CBFb RUNX1 block -3%, DRD3 agonist -10, Integrin act MD -60%, MBNL1-CUG inh inconclusive and PTHR1 ag -34%.
CCCCNC(=O)c1ccc(Cn2c(=S)[nH]c3c([nH]c4ccc(OC)cc43)c2=O)cc1 was read as DRD3 antagonist -65*, CBFb RUNX1 block -7%, DRD3 agonist -1, Integrin act MD -52%, MBNL1-CUG inh 13% and PTHR1 ag inactive.
Screening O=[N+]([O-])c1ccc(Nc2ccc(F)cc2)nc1 returned DRD3 antagonist -7, CBFb RUNX1 block -3%, DRD3 agonist -9, Integrin act MD 11%, MBNL1-CUG inh inconclusive and PTHR1 ag -10%.
For O=C1CCCCC(=O)[C@H](O)C[C@H](COCc2ccccc2)O1 the results were DRD3 antagonist 0, DRD3 agonist 91* and PTHR1 ag -4%.
`Nc1cc(CN2C(=O)c3ccccc3C2=O)cc(Cl)c1O` gave DRD3 antagonist 10, CBFb RUNX1 block 3%, DRD3 agonist 31*, Integrin act MD -22%, MBNL1-CUG inh 14% and PTHR1 ag -1%[57.5 µM].
Screening Cc1ccccc1Cn1c(=O)n(CCCCC(=O)NCc2ccccc2Cl)c(=O)c2ccccc21 returned DRD3 agonist -8 and PTHR1 ag -24%.
`CCOc1ccc(N2CC(NC(=O)C(=O)c3c[nH]c4ccccc34)CC2=O)cc1` (stereo not drawn) gave DRD3 agonist 19 and PTHR1 ag -18%.
Screening COc1ccccc1NC(=O)CN1CCCCCC1 returned DRD3 antagonist -5, DRD3 agonist 6, Integrin act MD -3%, MBNL1-CUG inh 1% and PTHR1 ag -2%.
Screening COc1cc([N+](=O)[O-])cc(/C=N/NC(=O)C(C)Nc2ccccc2C)c1O (stereo not drawn) returned DRD3 antagonist -98*, DRD3 agonist -20, Integrin act MD 15%, MBNL1-CUG inh inconclusive and PTHR1 ag inactive.
Screening CC1=CC(C)(C)NC(=S)N1c1ccc(N(C)C)cc1 returned DRD3 antagonist 5, DRD3 agonist 9, Integrin act MD -57% and PTHR1 ag inactive.
COCCNC(=O)c1ccc(C2SCC(=O)N2Cc2ccco2)cc1 (stereo not drawn) was read as DRD3 antagonist -2, CBFb RUNX1 block 1%, DRD3 agonist 1, Integrin act MD -11%, MBNL1-CUG inh -7% and PTHR1 ag inactive.
For COc1ccccc1N1CCN(Cc2ccco2)CC1 the results were DRD3 antagonist -76*, CBFb RUNX1 block -1%, DRD3 agonist -9, Integrin act MD -25%[7.66 µM], MBNL1-CUG inh 2% and PTHR1 ag -13%[57.5 µM].
For C=CCN(CC=C)C(=O)c1cccc(OC2CCN(S(=O)(=O)N(C)C)CC2)c1 the results were DRD3 antagonist 7, DRD3 agonist 6, Integrin act MD -8%, MBNL1-CUG inh -14% and PTHR1 ag -31%.
`CCc1nnc(NC(=O)CCC(=O)NC2CCCCCCC2)s1` gave DRD3 antagonist -17, DRD3 agonist 2, Integrin act MD -31%, MBNL1-CUG inh -6% and PTHR1 ag inactive.
Screening CN(C)CCC(=O)N1C/C(=C/c2ccccc2)C(=O)/C(=C\c2ccccc2)C1 returned DRD3 antagonist -85*, DRD3 agonist -24, Integrin act MD -54% and PTHR1 ag -94%.
`COC(=O)c1ccc(OCCCCN2CC(C)OC(C)C2)cc1` (stereo not drawn) gave DRD3 antagonist -75*, CBFb RUNX1 block 5%, DRD3 agonist -15, Integrin act MD -8%, MBNL1-CUG inh -12% and PTHR1 ag -5%.
`COc1ccc(OC)c(-c2noc(N3CCN(c4ccc(C(C)=O)cc4)CC3)n2)c1` gave DRD3 agonist 0 and PTHR1 ag -41%.
Cc1cccc(N(C)C(=S)Oc2ccc3ccccc3c2)c1 was read as DRD3 antagonist -65*, CBFb RUNX1 block inconclusive, DRD3 agonist -10, MBNL1-CUG inh -20% and PTHR1 ag -7%.
CC(C)(C)OC(=O)NCCc1nnc(S(=O)(=O)Cc2ccc(Cl)cc2Cl)o1 was read as DRD3 antagonist -71*, CBFb RUNX1 block -12%, DRD3 agonist -15, Integrin act MD -48%, MBNL1-CUG inh -1% and PTHR1 ag -23%.
For CCOC(=O)C(C)(C)N(Cc1ccccc1C)S(=O)(=O)c1ccc(Cl)c([N+](=O)[O-])c1 the results were DRD3 antagonist -50*, CBFb RUNX1 block -16%, DRD3 agonist -3, Integrin act MD -49%, MBNL1-CUG inh 9% and PTHR1 ag -12%.
Screening CCN1C=C(C(=O)c2ccccc2)C(=O)CC1 returned DRD3 antagonist 0, DRD3 agonist 7, Integrin act MD 17% and PTHR1 ag 6%.
`COc1cc(NC(=O)C2C3C=CC(C3)C2C(=O)O)ccc1NC(=O)c1ccccc1` (stereo not drawn) gave DRD3 antagonist -21, DRD3 agonist -6, Integrin act MD 8.9µM*, MBNL1-CUG inh -6% and PTHR1 ag -10%.
For O=C(O)c1ccc(NC2=C(Cl)C(=O)c3ccccc3C2=O)cc1 the results were DRD3 antagonist inconclusive, CBFb RUNX1 block inconclusive, DRD3 agonist -23, Integrin act MD inconclusive, MBNL1-CUG inh inconclusive and PTHR1 ag -35%.
CC(=O)Nc1ccc(S(=O)(=O)Nc2ccccc2C(=O)N2CCCCCC2)cc1 was read as DRD3 antagonist 3, DRD3 agonist 4, Integrin act MD -9%, MBNL1-CUG inh -3% and PTHR1 ag -1%.
CCC(c1nnnn1C1CCCC1)N1CCN(C/C=C/c2ccccc2)CC1 (stereo not drawn) was read as DRD3 antagonist -61*, DRD3 agonist -11 and PTHR1 ag -22%.
